According to PubChem BioAssay (NCATS):
Where “and” joins values, the source holds several entries; their conditions need not be identical. Identical values can stand only once. Results filed as inconclusive are left out. Values without a mark were called inactive. Calls of active or inactive are those of the source. The call rests on the fitted dose curve; in most records, active means well fitted inhibition curve with a large enough effect; inconclusive means small, poorly fitted or top-dose-only effect; inactive means no such curve, though single readings can be large or run the other way.
On the % scale 0 is the no-effect control and ±100 the full control effect.

Assay: Primary qHTS for inhibitors of nuclear receptor binding SET domain protein 2 (NSD2) in an RCH-ACV wild type WT cells (2C) (AID 1645877); further: nearly all actives have a fitted effect of over 70% in size
Settings: RCH-ACV (leukaemia line) NSD2 WT (2C) viability, CellTiter-Glo, 72 h; series mostly up to 44.9 µM; activity change, negative = cell killing: at the top concentration
Excerpt: Assay Provider: Jonathan D. Licht, MD
University of Florida College of Medicine, Gainesville, FL
Mutations in epigenetic regulators are common in relapsed pediatric acute lymphoblastic leukemia (ALL). Here, we uncovered the mechanism underlying the relapse of ALL driven by an activating mutation of the NSD2 histone methyltransferase (p.E1099K). […] Correction of this mutation restored glucocorticoid sensitivity. The transcriptional response to glucocorticoids was blocked in NSD2 mutant cells due to depressed glucocorticoid receptor (GR) levels and the failure of glucocorticoids to autoactivate GR expression. […] Pre-treatment of NSD2 p.E1099K cell lines and PDX samples with PRC2 inhibitors reversed glucocorticoid resistance in vitro and in vivo.
High-throughput drug screening of isogenic RCH-ACV cell lines was performed at the National Center for Advancing Translational Science (NCATS), National Institutes of Health as previously described (1). Briefly, isogenic RCH-ACV NSD2 p.E1099K mutant (9B) and WT cells (2C) were plated at 500 cells/well in a 1536-well plate with a 72-hour incubation with compounds prior to addition of CellTiter-Glo to assess cell viability. NCATS libraries screened include: NPC, MIPE 5.0, Kinase and NPACT. To determine compound activity in the qHTS assay, the concentration-response data for each sample was plotted and modeled by a four-parameter logistic fit yielding IC50 and efficacy (maximal response) values. The area under the curve (AUC) of the dose-response curve ensures both efficacy (magnitude of cell killing) and potency (concentration that elicits cell killing) are accounted for in the analysis of activity.
1. Tobie D Lee, Olivia W Lee, Kyle R Brimacombe, Lu Chen, Rajarshi Guha, Sabrina Lusvarghi, Bethilehem G Tebase, Carleen Klumpp-Thomas, Robert W Robey, Suresh V Ambudkar, Min Shen, Michael M Gottesman, Matthew D Hall. A High-Throughput Screen of a Library of Therapeutics Identifies Cytotoxic Substrates of P-glycoprotein. Mol Pharmacol. 2019, Nov;96(5):629-640.
With CC(C)C[C@H](NC(=O)[C@H](Cc1ccccc1)NC(=O)c1cnccn1)B(O)O the Potency was 3.8 nM (active) and 6.5 nM (active) and 18.6 nM (active).
With O=C(NOCC1CC1)c1ccc(F)c(F)c1Nc1ccc(I)cc1Cl the Potency was 6.68 µM (active) and 20.5 µM (active).
With CC1(C)NC(=O)N(c2ccc([N+](=O)[O-])c(C(F)(F)F)c2)C1=O the Potency was “inactive”.
With C=C(c1ccc(C(=O)O)cc1)c1cc2c(cc1C)C(C)(C)CCC2(C)C the Potency was “inactive”.
For O=C(O)c1cccc(-c2noc(-c3ccccc3F)n2)c1, the “activity change, negative = cell killing” value was -0.47%.
With O=C(NCCO[N+](=O)[O-])c1cccnc1 the Potency was “inactive”.
In the case of NCCCCNCCCN, the Potency was 6.61 µM (active).
In the case of O=P(O)(O)C(O)(Cn1ccnc1)P(=O)(O)O, the outcome was “inactive [at 4.96 µM]”.
With COc1cc2c(N3CCN(C(=O)Nc4ccc(OC(C)C)cc4)CC3)ncnc2cc1OCCCN1CCCCC1 the Potency was 13.3 µM (active) and 23 µM (active) and 16.6 µM (active).
In the case of CC(C)c1ccc2oc3nc(N)c(C(=O)O)cc3c(=O)c2c1, the Potency was “inactive”.
With COc1ccc(C2(C#N)CCC(C(=O)O)CC2)cc1OC1CCCC1 (stereo not given) the Potency was “inactive”.
For Nc1ccc(S(N)(=O)=O)cc1, the “activity change, negative = cell killing” value was -10.6%.
For CCCCN(CCCC)CCC(O)c1cc2c(Cl)cc(Cl)cc2c2cc(C(F)(F)F)ccc12 (stereo not given), the Potency was 16.6 µM (active).
With CN1CCC(=C2c3ccccc3CCc3sccc32)CC1 the Potency was 23.5 µM (active).
For COCCCN1CCC(NC(=O)c2cc(Cl)c(N)c3c2OCC3)CC1, the “activity change, negative = cell killing” value was 3.71%.
With CN(C)c1ccc2nc3ccc(=[N+](C)C)cc-3sc2c1 the Potency was 1.32 µM (active) and 2.37 µM (active).
For C[C@@H](N)C1CCC(C(=O)Nc2ccncc2)CC1 (stereo not given in full), the “activity change, negative = cell killing” value was -17.5%.
In the case of Cc1ccc(Nc2nccc(N(C)c3ccc4c(C)n(C)nc4c3)n2)cc1S(N)(=O)=O, the Potency was 9.44 µM (active) and 4.68 µM (active).
With CNC[C@H](O)c1ccc(O)c(O)c1 the “activity change, negative = cell killing” value was -22.4%.
For N=C(N=C(N)N)N1CCOCC1, the “activity change, negative = cell killing” value was -3.17%.
With O=C(NC(Cc1cc(=O)[nH]c2ccccc12)C(=O)O)c1ccc(Cl)cc1 (stereo not given) the Potency was “inactive”.
With CCCS(=O)c1ccc2nc(NC(=O)OC)[nH]c2c1 (stereo not given) the Potency was 2.66 µM (active) and 18.6 µM (active) and 4.09 µM (active).
With CCC(C)(Oc1ccc(C2(c3ccc(OC(C)(CC)C(=O)O)cc3)CCCCC2)cc1)C(=O)O (stereo not given) the Potency was “inactive”.
With CCCc1cc(=O)[nH]c(=S)[nH]1 the Potency was “inactive”.
For Clc1ccc(C(Cn2ccnc2)OCc2c(Cl)cccc2Cl)c(Cl)c1 (stereo not given), the Potency was 21.1 µM (active) and 18.6 µM (active).
For O=c1oc2cc(O)ccc2s1, the Potency was 20.9 µM (active).
In the case of O=C(O)c1cccnc1Nc1cccc(C(F)(F)F)c1, the “activity change, negative = cell killing” value was -22.1%.
For N=C(N)c1ccc2cc(OC(=O)c3ccc(N=C(N)N)cc3)ccc2c1, the “activity change, negative = cell killing” value was -23.1%.
With CC(C)[C@H](N)C(=O)OCCOCn1cnc2c(=O)[nH]c(N)nc21 the Potency was “inactive”.
With N[C@@H](Cc1cc(I)c(Oc2cc(I)c(O)c(I)c2)c(I)c1)C(=O)O the Potency was “inactive”.
In the case of CCOC(=O)c1c(C)n(C)c2ccc(O)cc12, the Potency was “inactive”.
In the case of Clc1ccc(C(Cn2ccnc2)OCc2ccc(Sc3ccccc3)cc2)c(Cl)c1 (stereo not given), the Potency was 16.6 µM (active).
With COCCCOc1ccnc(CS(=O)c2nc3ccccc3[nH]2)c1C (stereo not given) the “activity change, negative = cell killing” value was -0.248%.
With CCN(CCO)CCCC(C)Nc1ccnc2cc(Cl)ccc12 (stereo not given) the outcome was “inactive [at 4.96 µM]”.
For CC1=C(C)C(=O)C(C(CCCCCC(=O)O)c2ccccc2)=C(C)C1=O (stereo not given), the “activity change, negative = cell killing” value was -5.87%.
For Clc1ccc2c(N3CCN(CCCN4CCN(c5ccnc6cc(Cl)ccc56)CC4)CC3)ccnc2c1, the “activity change, negative = cell killing” value was -21.6%.
For CCCCCCCCCCCCCCCCCCCCCCO, the “activity change, negative = cell killing” value was 7.06% [at 17.3 µM].
For CCOC(=O)C1=C[C@@H](OC(CC)CC)[C@H](NC(C)=O)[C@@H](N)C1, the “outcome” value was “inactive”.
With NC(=NCc1ccccc1)NC(=O)c1nc(Cl)c(N)nc1N the Potency was 13.2 µM (active).
In the case of NS(=O)(=O)c1cc(C(=O)O)c(NCc2ccco2)cc1Cl, the “activity change, negative = cell killing” value was 6.05%.
